Results published in PubChem BioAssay (EPA / NIEHS).
Activity calls are given as the source filed them. The calls were made as follows: active = hit-call score of the fitted dose curve at least 0.9, where 1 is the maximum; inactive = score below 0.9.

Assay: ATG_Oct_MLP_CIS: Attagene CIS-FACTORIAL HepG2 Assay for human Octamer-Binding Transcription Factor (Oct) (AID 2282993)
Details: HepG2 Attagene cis-factorial Oct reporter, mRNA; actives raise or lower the signal
Method: ATG_CIS is a cell-based, multiplexed-readout assay that uses HepG2, a human liver cell line, with measurements taken at 24 hours after chemical dosing in a 24-well plate.ATG_Oct_MLP_CIS is one of 52 assay component(s) measured or calculated from the ATG_CIS assay. It is designed to make measurements of mRNA induction, a form of inducible reporter, as detected with fluorescence intensity signals by Reverse transcription polymerase chain reaction (RT-PCR) and Capillary electrophoresis technology.Data from the assay component ATG_Oct_MLP_CIS was analyzed into 1 assay endpoint. This assay endpoint, ATG_Oct_MLP_CIS, was analyzed with bidirectional fitting relative to DMSO as the negative control and baseline of activity. Using a type of inducible reporter, measures of mRNA for gain or loss-of-signal activity can be used to understand the reporter gene at the transcription factor-level as they relate to the gene POU2F1. Furthermore, this assay endpoint can be referred to as a primary readout, because this assay has produced multiple assay endpoints where this one serves a reporter gene function. To generalize the intended target to other relatable targets, this assay endpoint is annotated to the dna binding intended target family, where the subfamily is POU domain protein.
Human liver HepG2 cells are transiently transfected with multiple reporter transcription units (MRTUs) in 6-well plates using FuGene 6 reagent (Roche; 3 ml FuGene/1 mg DNA). The MRTU constructs are regulated by a cis-regulating element (promoter). […] A major difference between the CIS and TRANS system is that in CIS activities of endogenous TFs are measured, whereas the TRANS assay evaluates changes in activities of exogenous, chimeric NR-Gal4 proteins. […] At the end of 24 hour incubation, total RNA was isolated using TriZol reagent (Invitrogen). The isolated RNA is then reverse-transcribed using oligo(dT) primer and Mo-MLV reverse transcriptase (Invitrogen) with DNAse I (Ambion) treatment for 30 min. The one-tenth of the produced cDNA was amplified by PCR using Taq DNA polymerase (Invitrogen) and two reporter sequence-specific primers. The PCR products were fluorescently labeled by primer extension with 6-arboxyfluorescein (6-FAM) 5'-labeled reporter sequence-specific primer (2 min at 95 C, 20 s at 68 C and 10 min at 72 C) and these products were digested with 5U of HpaI (New England Biolabs) for 2h at 37 C. The fragments were purified using Qiaquick PCR columns (Qiagen), analyzed on an ABI 3130xL genetic analyzer (Applied Biosystems) with peak positions identified by using a set of X-rhodamine (ROX)-labeled MapMarker1000 molecular weight standards (BioVentures). The raw capillary electrophoresis data was processed using Attagraph software (Attagene).
With O=C(OCc1ccccc1)c1ccccc1O the outcome was “inactive”. In the case of CC(CCO)CC(C)(C)C (stereo not given), the outcome is reported as “inactive”. In the case of CC(C)=CC(=O)O, the outcome is reported as “inactive”. In the case of CC(C)(CO)CO, the outcome is reported as “inactive”. For CCOC(=O)C=Cc1ccccc1, the outcome was “inactive”. In the case of C=C/C(C)=C/C/C=C(\C)CCC=C(C)C, the outcome is reported as “inactive”. With CCCCCCCCCCCCOC(C)=O the outcome was “inactive”. In the case of O=C(C=Cc1ccccc1)OCCCc1ccccc1, the outcome is reported as “inactive”. With CC(=O)CC(=O)N(C)C the outcome was “inactive”. With [Na+] the outcome was “inactive”. In the case of C1COCO1, the outcome is reported as “inactive”. For CC(=O)CCC=C(C)CCC=C(C)C, the outcome was “inactive”. For CC/C=C\CCOC(C)OCC (stereo not given), the outcome was “inactive”. For NCCN1CCNCC1, the outcome was “inactive”. For OCCN1CCOCC1, the outcome was “inactive”. With CCC=C(C)C=O the outcome was “inactive”. With CCC(=O)OC/C=C(\C)CCC=C(C)C the outcome was “inactive”. In the case of CCCCC/C=C\C=C\C(=O)OCC, the outcome is reported as “inactive”. For O=C(O)CS, the outcome was “inactive”. For ClCCOCCOCCCl, the outcome was “inactive”. In the case of CC1=CC(O)CC(C)(C)C1 (stereo not given), the outcome is reported as “inactive”. In the case of O=C1OC2(c3ccc(O)cc3Oc3cc(O)ccc32)c2ccccc21, the outcome is reported as “inactive”. For CCOC(=O)COC(=O)c1ccccc1C(=O)OCC, the outcome was “inactive”. For OC[C@H]1O[C@@H](O[C@H]2[C@H](O)[C@@H](O)[C@H](O)O[C@@H]2CO)[C@H](O)[C@@H](O)[C@H]1O, the outcome was “inactive”. For CC(C)Cc1ccc(C(C)C(=O)O)cc1 (stereo not given), the outcome was “inactive”. With [O-]/[N+](=N\O)c1ccccc1 the outcome was “inactive”. With CCC(C)(C)C1CCC(=O)CC1 the outcome was “inactive”. With CCC(C)C1CCCCC1=O (stereo not given) the outcome was “inactive”. With O=Cc1ccccc1O the outcome was “inactive”. For C=C(C)C(N)=O, the outcome was “inactive”. With CNC(=C[N+](=O)[O-])NCCSCc1ccc(CN(C)C)o1 the outcome was “inactive”. For c1ccc(Sc2ccccc2)cc1, the outcome was “inactive”. For CCCCCCCCCC(=O)OCC, the outcome was “inactive”. In the case of C=C(C)C(=O)OCCN(C)C, the outcome is reported as “inactive”. In the case of C=CC(C)(CCC=C(C)C)OC(=O)CC (stereo not given), the outcome is reported as “inactive”. With CCCC1CCC(=O)CC1 the outcome was “inactive”. With CN(C)c1ccc(C=O)cc1 the outcome was “inactive”. With CCCC1CCOC(C)S1 (stereo not given) the outcome was “inactive”. For c1ccc(OCCOc2ccccc2)cc1, the outcome was “inactive”. In the case of CCCCC(CC)COCCO (stereo not given), the outcome is reported as “inactive”.
